This passage reports growth results from PubChem BioAssay (NCI).

This is part of a sample that, as a whole, favours compounds with a hit. Of some 83,000 tested, about 20% had one in any assay.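 Note: values are percent growth. 100 is the growth of untreated cells, values between 100 and 0 indicate rising inhibition; between -100 and 0 indicates cell death.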 Calls of active or inactive are those of the source. The calls were made as follows: active = growth percent below 10; inactive = the rest.

Among the test systems are SNB-75 CNS; SNB-19 CNS; U251 CNS; PC-3 prostate; SK-MEL-5 melanoma; UACC-62 melanoma; LOX IMVI melanoma; SK-MEL-28 melanoma; SK-MEL-2 melanoma; EKVX NSCLC; SN12C renal; UO-31 renal; TK-10 renal; ACHN renal; CAKI-1 renal; A498 renal; CCRF-CEM leukemia; MOLT-4 leukemia; HT29 colon.
Holding throughout (test): NCI-60 one-dose screen, 48 h (100 = growth as untreated, 0 = no growth, -100 = all killed)
Common to all, as to conditions: 10 µM unless noted

`COC(=O)Nc1ccc(NC(=O)OC)cc1`: the growth in the experiment on SNB-75 CNS was 80% (inactive); in the experiment on SNB-19 CNS it was 103% (inactive); in the experiment with U251 CNS, 99.1% (inactive); with PC-3 prostate, 77.7% (inactive); in the experiment on SK-MEL-5 melanoma, 99.1% (inactive); in the experiment with UACC-62 melanoma, 103% (inactive). Besides, the growth with LOX IMVI melanoma is 99% (inactive); with SK-MEL-28 melanoma, 116% (inactive); in the experiment on SK-MEL-2 melanoma, 88.5% (inactive); in the experiment on EKVX NSCLC, 103% (inactive); in the experiment on SN12C renal, 104% (inactive); with UO-31 renal, 87.6% (inactive). Besides, the growth in the experiment with TK-10 renal is 94.4% (inactive); in the experiment with ACHN renal, 115% (inactive); with CAKI-1 renal, 93.4% (inactive); with A498 renal, 97.2% (inactive); in the experiment on CCRF-CEM leukemia it was 68.1% (inactive); in the experiment with MOLT-4 leukemia, 100% (inactive).
As for `CCCCCCc1nc2nc(Cl)c(Cl)nc2[nH]1`, the growth in the experiment on HT29 colon is 77.3% (inactive); in the experiment on SNB-75 CNS it was 53.2% (inactive); in the experiment on SNB-19 CNS, 65.6% (inactive); with U251 CNS, 49% (inactive); with PC-3 prostate, 47.9% (inactive); in the experiment on SK-MEL-5 melanoma it was 16.2% (inactive). For the same compound, the growth in the experiment on UACC-62 melanoma was 38.4% (inactive); with LOX IMVI melanoma, 53.7% (inactive); in the experiment on SK-MEL-28 melanoma, 65.1% (inactive); in the experiment on SK-MEL-2 melanoma it was 63.4% (inactive); in the experiment on EKVX NSCLC, 52.6% (inactive); with SN12C renal, 60.8% (inactive). Moreover, the growth was 52.6% (inactive) in the experiment on UO-31 renal; 76.9% (inactive) in the experiment on TK-10 renal; 67.4% (inactive) in the experiment on ACHN renal; 39.1% (inactive) in the experiment on CAKI-1 renal; 47.8% (inactive) in the experiment with CCRF-CEM leukemia; 49% (inactive) in the experiment with MOLT-4 leukemia.
For the compound `CC(C)(C#N)N1CCN(c2ccccc2Cl)CC1`, the growth was 96.4% (inactive) with HT29 colon; 102% (inactive) with SNB-75 CNS; 118% (inactive) in the experiment on SNB-19 CNS; 102% (inactive) in the experiment with U251 CNS; 102% (inactive) with PC-3 prostate; 114% (inactive) in the experiment with SK-MEL-5 melanoma. The growth in the experiment with UACC-62 melanoma is 112% (inactive); with LOX IMVI melanoma, 87.3% (inactive); in the experiment with SK-MEL-28 melanoma it was 112% (inactive); in the experiment on SK-MEL-2 melanoma, 103% (inactive); in the experiment with EKVX NSCLC, 97.2% (inactive); with SN12C renal it was 108% (inactive). Moreover, the growth is 81.8% (inactive) in the experiment on UO-31 renal; 104% (inactive) with TK-10 renal; 109% (inactive) in the experiment with ACHN renal; 94.5% (inactive) with CAKI-1 renal; 100% (inactive) in the experiment on CCRF-CEM leukemia; 97.8% (inactive) in the experiment with MOLT-4 leukemia.
For the compound `COc1ccc2nc(N=Nc3c(O)ccc4ccccc34)sc2c1`, the growth in the experiment on HT29 colon is 28.2% (inactive); in the experiment with SNB-75 CNS, 49.4% (inactive); in the experiment with SNB-19 CNS, 31.8% (inactive); in the experiment on U251 CNS, 23.1% (inactive); in the experiment on PC-3 prostate, 49.1% (inactive); with SK-MEL-5 melanoma, 4.14% (active). Moreover, the growth with UACC-62 melanoma was 7.36% (active); in the experiment with LOX IMVI melanoma, 12.8% (inactive); in the experiment on SK-MEL-28 melanoma, 35.5% (inactive); in the experiment with SK-MEL-2 melanoma, 59.3% (inactive); with EKVX NSCLC, 17.8% (inactive); in the experiment on SN12C renal, 50.4% (inactive). In addition, the growth with UO-31 renal is 20.7% (inactive); in the experiment on TK-10 renal, 69.1% (inactive); in the experiment with ACHN renal it was 17.2% (inactive); in the experiment on A498 renal it was 79% (inactive); in the experiment on CCRF-CEM leukemia, 31.3% (inactive); in the experiment on MOLT-4 leukemia it was 19.9% (inactive).
Take `CCN(CC)CCCC(C)Nc1c2c(nc3ccc(OC)cc13)CCCC2` (stereo not drawn): the growth with HT29 colon was 79.4% (inactive); with SNB-75 CNS, 72.8% (inactive); in the experiment with SNB-19 CNS it was 100% (inactive); in the experiment with U251 CNS, 105% (inactive); with PC-3 prostate, 98.6% (inactive); in the experiment on SK-MEL-5 melanoma, 105% (inactive). For the same compound, the growth is 103% (inactive) with UACC-62 melanoma; 87.5% (inactive) in the experiment with LOX IMVI melanoma; 101% (inactive) with SK-MEL-28 melanoma; 128% (inactive) in the experiment on SK-MEL-2 melanoma; 91.2% (inactive) in the experiment with EKVX NSCLC; 76.6% (inactive) in the experiment with UO-31 renal. For the same compound, the growth in the experiment with TK-10 renal was 111% (inactive); with ACHN renal it was 96.4% (inactive); in the experiment with CAKI-1 renal, 93.7% (inactive); in the experiment on A498 renal it was 73.5% (inactive); in the experiment with CCRF-CEM leukemia, 95.5% (inactive); in the experiment with MOLT-4 leukemia it was 94.7% (inactive).
As for `Clc1ccc(C2CC(c3cccc(Nc4ccncc4)c3)=NN2c2ccc(Cl)cc2)cc1` (stereo not drawn), the growth with HT29 colon is -5.47% (active); in the experiment on SNB-75 CNS it was 70.7% (inactive); in the experiment with SNB-19 CNS it was 67.8% (inactive); in the experiment with PC-3 prostate, 17% (inactive); in the experiment with SK-MEL-5 melanoma, 33.8% (inactive); with UACC-62 melanoma, 98% (inactive). The growth with LOX IMVI melanoma is -97.2% (active); in the experiment on SK-MEL-28 melanoma it was -92.3% (active); in the experiment on SK-MEL-2 melanoma it was 85.8% (inactive); with EKVX NSCLC, 72.3% (inactive); with UO-31 renal it was 4.62% (active); in the experiment with TK-10 renal it was 50.5% (inactive). Moreover, the growth in the experiment on ACHN renal is -66.6% (active); with CAKI-1 renal it was -59.6% (active); with A498 renal it was 72.1% (inactive); with MOLT-4 leukemia, -5.2% (active).
Turning to `COc1cc2nc(-c3ccc(-c4nn[nH]n4)cc3)[nH]c(=O)c2cc1OC`, the growth in the experiment on HT29 colon was 110% (inactive); with SNB-75 CNS it was 106% (inactive); with SNB-19 CNS, 94.3% (inactive); in the experiment on U251 CNS, 105% (inactive); with PC-3 prostate, 131% (inactive); in the experiment with SK-MEL-5 melanoma it was 102% (inactive). Moreover, the growth is 105% (inactive) in the experiment with UACC-62 melanoma; 97.3% (inactive) in the experiment on LOX IMVI melanoma; 128% (inactive) with SK-MEL-28 melanoma; 122% (inactive) in the experiment with SK-MEL-2 melanoma; 108% (inactive) in the experiment with EKVX NSCLC; 140% (inactive) in the experiment with SN12C renal. Besides, the growth in the experiment with UO-31 renal is 86.3% (inactive); in the experiment with TK-10 renal, 246% (inactive); with ACHN renal it was 111% (inactive); with CAKI-1 renal, -1.66% (active); in the experiment with A498 renal it was 147% (inactive); with CCRF-CEM leukemia it was 114% (inactive). In addition, in the experiment with MOLT-4 leukemia, the growth was 95.5% (inactive).
For `COc1ccc(Cn2nc(-c3ccccc3)c3c2CCc2cnoc2-3)cc1`, the growth in the experiment with HT29 colon was 84% (inactive); in the experiment on SNB-75 CNS, 65.5% (inactive); with SNB-19 CNS, 82.2% (inactive); in the experiment with U251 CNS, 78% (inactive); in the experiment with PC-3 prostate, 52.9% (inactive); in the experiment with SK-MEL-5 melanoma, 74.5% (inactive). Besides, the growth in the experiment with UACC-62 melanoma is 51.5% (inactive); with LOX IMVI melanoma it was 72.8% (inactive); in the experiment with SK-MEL-28 melanoma, 84.8% (inactive); in the experiment on SK-MEL-2 melanoma, 111% (inactive); with EKVX NSCLC it was 65.9% (inactive); in the experiment on SN12C renal, 76.8% (inactive). Also, the growth in the experiment on TK-10 renal is 105% (inactive); in the experiment with ACHN renal, 81.4% (inactive); with CAKI-1 renal it was 66.3% (inactive); with A498 renal it was 58.7% (inactive); in the experiment with CCRF-CEM leukemia, 67.8% (inactive); with MOLT-4 leukemia, 52.7% (inactive).
